The test system of the experiment is VDR:RXRa (NR concentration 270 nM, RXRa partner concentration 90 nM). The experiment in a line: PBM binding z-score (relative to random genomic background probes); higher = stronger binding; sequences stand for … in GC…GCGATTGACAGCGTAGAATGAAGG
Here is the method: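 Protein-binding microarray (Agilent 4x180K custom design, double-stranded 60-nt probes: 5' GC cap, 34-nt variable region, 24-nt constant primer region; full probe sequence given). Purified or IVT nuclear receptor:RXRα heterodimers (3:1 NR:RXRα, mostly 270:90 nM) or homodimers were incubated for 1 h in PBS with 2% milk and no ligand, then detected with Alexa488 antibodies. Fluorescence from o1-orientation probes (~5 replicates averaged) was converted to z-scores against 500 random hg19 background probes. Variable regions are seed direct-repeat (DR0–DR5) sites, all their single-nucleotide variants and half-site ablations.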
Sequence CCTACTGGGCCATCAGGTAATTGATATCAACGTT registered a PBM binding z-score of -0.176. In turn, CCGACTGGGGCAGAGGTTACCATACTCAGTACGA had a PBM binding z-score of 0.52. For the sequence GCGACTGGGGCAAAGCAGGATACCATAAGGTTGG, the PBM binding z-score was -0.613. In turn, ATCTCTAGATAAGACTCAGTTCAGTGAAGAACGC gave a PBM binding z-score of 0.209. Consider GATACAGGGTCAGCTAGAGGCCAGAGTCTGGAAA, for which the PBM binding z-score is 3.26. On to ATCTCTAGGTAAAAGTCCAGTGAATCCCGAGGAT, for which the PBM binding z-score stood at 0.00204. To CCTCACGGGTCACTCCAGGTTATAGCATCGGAGT belongs 4.07.

The sequence GTTAGCAGGCCATTTGGGTCACTCAATGACGGGC yielded a PBM binding z-score of 0.985. With GCGACTGGGGCAAAGCAGGTGACCATAAGGTTGG, the PBM binding z-score was -0.478. As to CCTATTAGTTGACCATAAGGGCAACCGTAGCTCG, the PBM binding z-score was found to be 0.674. As to CAGACTAGGTCACCGGAAGGTCAAAGTCCGCATG, the PBM binding z-score is 5.78. In turn, CTGCCAAGGTGAACAAGGTCGTTGATTACTATTC registered a PBM binding z-score of 5.88.

Take CCTAGCAGGCCAGGGTCACTCAGGCATTTCGCTT: the PBM binding z-score was 2.22. On to ACTATTAGTTGAGATGAGGGCAACCGATAGGTTG, for which the PBM binding z-score was determined as 0.654. Take AATACAGGGTCACTAGGCCAGTGTAGGTACGAAT: the PBM binding z-score is 4.26. As for ACTATTAGTTGACTGAGGGCAACCGATACGACGC, the PBM binding z-score is 2.41. Turning to ATCTCTAGGTAACCATGTTCAGTGAATGCCGAAC, the PBM binding z-score amounted to 0.463. Regarding ATCGCTAGGTAAGACTCAGTTCAGTGAAGAACGC, the PBM binding z-score is -0.0263. With TGACCAAGGTGAAAGGTCGTTGATGCACGCCTTG the figure was 2.96; with ACTATTAGATGACTTAGGGCAACCGATACGACGC, 0.293; with ACTATAAGTTGACTTAGGGCAACCGATACGACGC, 0.769. In the case of CCTCCTAGGTCATGGTCAGCTAATCTACAGTATG, the PBM binding z-score was 1.93. The sequence ATCTCTAGGTAAAGTTAAGTGAAAGATCGATAGA gave a PBM binding z-score of 0.476. ATCTCTAGGTAAGACTCAGTTCTGTGAAGAACGC displayed a PBM binding z-score of 0.069. In the case of CGTCCAAGGTCAATACTAGGTCAGTGAAAGCATT, the PBM binding z-score turned out to be 4.63. CCTTACAGGTCACTCCAGGTTATAGCATCGGAGT returned a PBM binding z-score of 4.12. CCTCGGAGGAGAGAAGGTCAGAGCTGTCCGCTTT: the PBM binding z-score is 0.722.

CGTCCTAGGTCAGCAGGTCAGTGAAAGCGACGTG: the PBM binding z-score stood at 2.07. Turning to TGTCACAGTTCAAAGGTAACGTAAGTATCCACAC, the PBM binding z-score stood at 3.28.

For AGAATGATGTTACCAAAGATCAGGGAAACGCTTG, the PBM binding z-score is -0.205. In turn, TCTATTAGTTGAGGGGCAACCGACGAGTCCGTTT came in with a PBM binding z-score of 0.965. The sequence CAAACTAGGTCAAACGTCAAAGTCGAGCCAACCA gave a PBM binding z-score of 2.41. For TCTTGTAGATCAATAGCGGTTAAGAAAGTGCGCT, the PBM binding z-score stood at 0.46. CCTGCTGGGCCAAAGGTCATTGATTCCAATGCTC had a PBM binding z-score of 4.43. Turning to AGTCATAGTTCAGGACGAGGTAACGTAAAGCACG, the PBM binding z-score turned out to be 0.92.

Consider AGGACGAGGGCACGCTGAGTTGATAGCAGAGTAG, for which the PBM binding z-score amounted to 2.09. With TCGATTAGGTTACCAATGGGGCATTCAGCTTTCT, the PBM binding z-score stood at 0.441.

Sequence TTTCGGAGGACACGAAGGTCAGAGCTTTCCAGAG returned a PBM binding z-score of 2.47. For the sequence CCTACTGGGCCATCCAGAGGTCATTGATCATATG, the PBM binding z-score is 4.12. CATGCTAGGTCATGGTCAGCTAATCTACAGTATG yielded a PBM binding z-score of 1.79.

Values taken from the supplement of paper PMC6555819.
